# Only some compounds are listed: those with a hit (about 16% of all), similar ones and a draw of the others.
# miR-21 act: qHTS Assay for Modulators of miRNAs and/orActivators of miR-21 | Potency, µM (highest dose often 38.3 µM), for the others: at the top dose activity change, positive = activation, actives largely listed as activators | HeLa miR-21 FLuc reporter, luciferase, 48 h | AID 2288, 2010 | 340,000 tested, under 10 active;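 further: % of control where 0% means no effect; miR-21 action dims this reporter so a rising signal means less miR-21 action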
#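 HeLa miR-21-FLuc reporter line, endogenous miR-21; 2000 cells/well in DMEM/10% FBS; compound titration up to ~40uM final, 48 h, 37 degree Celsius; luciferase detection reagent, 15 min lysis, CCD luminescence.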
# TDP1 cell noCPT: qHTS for Inhibitors of human tyrosyl-DNA phosphodiesterase 1 (TDP1): qHTS in cells in absence of CPT. Potency, µM (titrated, usually from 46.2 µM), inactives show top-dose activity change, negative = growth inhibition, most hits filed as inhibitors. 15% of 420,000 active. DT40 Tdp1-/- hTDP1 cells, no CPT, ATP luminescence, 48 h. AID 686978, 2013; further: potency means the concentration at half of the fitted maximal effect; on the % scale 0 is the no-effect control and ±100 the full control effect; nearly all actives have a fitted effect of over 55% in size
#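 DT40 Tdp1-/-;hTDP1 cells, no CPT (DMSO vehicle only), 400 cells/well; compounds pin-transferred; ≥48 hr, 37 °C; CellTiter-Glo 30 min RT dark, luminescence read.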
# TDP1 inh: qHTS Assay for Inhibitors of Tyrosyl-DNA Phosphodiesterase (TDP1); Tyrosyl-DNA phosphodiesterase 1 (Homo sapiens), Q9NUW8; recombinant TDP1, AlphaScreen DNA substrate cleavage; Potency, µM (top dose mostly 130 µM), for the others: at the top dose activity change, negative = inhibition, hits mostly inhibitors; 0.28% of 350,000 active; further: potency means the concentration at half of the fitted maximal effect; on the % scale 0 is the no-effect control and ±100 the full control effect; nearly all actives have a fitted effect of over 40% in size
# Target sequence (Q9NUW8 whole entry, looked up): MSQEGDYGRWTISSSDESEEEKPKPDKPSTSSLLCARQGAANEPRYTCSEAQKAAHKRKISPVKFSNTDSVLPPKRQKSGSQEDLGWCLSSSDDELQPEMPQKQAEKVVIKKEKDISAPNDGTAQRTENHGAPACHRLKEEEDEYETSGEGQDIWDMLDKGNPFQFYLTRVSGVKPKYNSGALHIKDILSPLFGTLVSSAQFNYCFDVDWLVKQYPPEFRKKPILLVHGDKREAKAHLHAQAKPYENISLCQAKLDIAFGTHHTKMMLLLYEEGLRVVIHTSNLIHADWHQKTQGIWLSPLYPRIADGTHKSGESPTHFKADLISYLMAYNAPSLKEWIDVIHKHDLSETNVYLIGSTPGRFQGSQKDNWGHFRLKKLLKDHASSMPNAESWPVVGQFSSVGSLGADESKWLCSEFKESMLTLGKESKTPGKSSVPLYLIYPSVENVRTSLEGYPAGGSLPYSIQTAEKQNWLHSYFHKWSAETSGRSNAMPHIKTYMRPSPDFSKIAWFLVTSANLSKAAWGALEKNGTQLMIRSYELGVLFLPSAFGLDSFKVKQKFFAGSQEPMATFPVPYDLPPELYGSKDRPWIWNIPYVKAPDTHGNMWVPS
#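 Here, a 5' biotin and 3' phosphotyrosine-FITC DNA oligonucleotide reports Tdp1 activity: intact substrate bridges AlphaScreen beads, while cleavage leaves a 3' phosphate and drops signal. All incubations at room temperature.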
# DT40 TDP1 CPT: qHTS for Inhibitors of human tyrosyl-DNA phosphodiesterase 1 (TDP1): qHTS in cells in presence of CPT; chicken DT40 Tdp1-/-;hTDP1 cells + 20 nM CPT, ATP luminescence, 48 h; Potency, µM (doses to about 46.2 µM), for the others: at the highest dose activity change, negative = growth inhibition, most hits filed as inhibitors; 12% of 420,000 active; further: potency means the concentration at half of the fitted maximal effect; on the % scale 0 is the no-effect control and ±100 the full control effect; nearly all actives have a fitted effect of over 55% in size
#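 Chicken DT40 Tdp1-/- cells complemented with human TDP1, 400 cells/well, exposed to compounds plus 20 nM camptothecin for at least 48 h at 37 C; viability read as ATP content by CellTiter-Glo luminescence.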
# uPA surface inh: qHTS for Inhibitors of Cell Surface uPA Generation. cell surface uPA generation assay, qHTS. Potency, µM (series often up to 38.3 µM), for inactives: top-dose activity change, negative = inhibition, most hits filed as inhibitors. 0.31% of 330,000 active; active means well fitted inhibition curve with a large enough effect; inconclusive means small, poorly fitted or top-dose-only effect; inactive means no such curve, though single readings can be large or run the other way; tested in mouse RAW 264.7 cells; further: potency means the concentration at half of the fitted maximal effect; on the % scale 0 is the no-effect control and ±100 the full control effect; nearly all actives have a fitted effect of over 55% in size
# An asterisk follows results filed as active; ? = inconclusive; · = not tested or not shown; [ ] = another dose, or the depositor's remark. Unless noted, the call rests on the fitted dose curve; in most records, active means well fitted curve in the direction sought with a large enough effect; inconclusive means small, poorly fitted or top-dose-only effect, or another doubt; inactive means no such curve, though single readings can be large; an effect the other way counts as inactive or inconclusive.
SMILES,miR-21 act,TDP1 cell noCPT,TDP1 inh,DT40 TDP1 CPT,uPA surface inh
COc1cc(OC)c2c(-c3ccccc3)cc(=O)oc2c1C(CCN1CCCC(C)C1)c1ccc2c(c1)OCO2 (stereo not given),?,23.1µM*,10.3%,?,?
CNC(=S)N/N=C/c1ccc(N(C)C)cc1,-41.9%,?,7.5%,5.1%,-1.5%
O=C(Nc1cnn(Cc2c(Cl)cccc2Cl)c1)c1ccc([N+](=O)[O-])cc1,-29.6%,16.4µM*,2.0%,?,-4.8%
CC(C)OC(=O)c1cccc2c1C(=O)c1ccccc1-2,-42.4%,?,0.0%,-2.9%,-4.9%
CS(=O)(=O)c1ccc(C(=O)OCC(=O)N2CCc3ccccc32)cc1[N+](=O)[O-],·,3.98µM*,0.5%,3.55µM*,·
Cc1cccc(C(=O)OCC(=O)c2c(N)n(CC(C)C)c(=O)n(C)c2=O)c1[N+](=O)[O-],·,18.4µM*,·,?,-4.5%
CCn1cc(C(=O)NC(C)C2CC3CCC2C3)cn1 (stereo not given),-7.8%,-0.2%,-5.3%,-4.2%,1.1%
Cc1ccc(-c2nnc(Nc3ccccc3)c3ccccc23)cc1S(=O)(=O)N1CCOCC1,-8.5%,?,-2.2%[12.3 µM],-27.0%,·
CC(=O)c1c(C)[nH]c(C(=O)Nc2nc(-c3ccc(Cl)cc3)cs2)c1C,-3.5%,?,5.1%,20.6µM*,4.1%
O=C(CN(c1ccccc1)S(=O)(=O)c1ccccc1)NCCSc1ccccn1,1.2%,-2.7%,7.7%,0.8%,1.0%
Cn1c(-n2c(-c3ccco3)nc3ccccc3c2=O)nc2ccccc21,5.5%,5.8µM*,4.0%,3.66µM*,-16.0%
O=S(=O)(c1cccs1)N1CCN(Cc2cccc(F)c2)CC1,-3.6%,2.6%,1.0%,-23.6%,1.9%
Fc1ccccc1N1CCN(C2CCCN(Cc3cccc(C(F)(F)F)c3)C2)CC1 (stereo not given),7.2%,16.4µM*,·,?,-3.4%
COc1ccccc1NC(=O)CCNS(=O)(=O)c1ccc2[nH]c(=O)oc2c1,-5.3%,?,-5.6%,23.1µM*,5.8%
c1ccc(CCNc2nc(-c3ccncc3)cs2)cc1,-8.9%,?,1.3%,?,12.8%
CCNc1cc2n(c(=O)n1)CCc1cc(OC)c(OC)cc1-2,-15.5%,-17.1%,3.2%,-0.1%,-8.7%
CN(C)c1ccnc2sc3c(SCc4ccc(Cl)cc4)ncnc3c12,-12.2%,13µM*,2.8%,16.4µM*,3.0%
O=C(NNS(=O)(=O)c1ccc(F)cc1)c1ccc(S(=O)(=O)N2CCCCC2)cc1,-0.3%,-16.7%,3.0%,1.9%,16.7%
O=C(Cn1c2[n+](c3ccc(C(F)(F)F)cc31)CCCCC2)Nc1ccc(Br)cc1,7.8%,4.5%,6.9%,5.3%,2.6%
COc1ccc(C#Cc2ccc3c(c2)O[C@@H](CN(C)C(=O)Nc2cccc(OC)c2)[C@H](C)CN([C@@H](C)CO)S3(=O)=O)cc1,·,18.4µM*,·,-24.3%,·
Cc1ccc([C@@H]2CC=C(C(=O)O)CN2S(=O)(=O)c2ccc(C)cc2)cc1,·,0.3%,1.5%,-2.1%,13.4%
Cn1c(=O)c2c(c3ccccc31)OC(=O)CC2c1ccc(C(F)(F)F)cc1 (stereo not given),-2.1%,-9.3%,7.1%,26.2%,·
Cn1c(=O)c2c(nc(C3CC4C5CCC(C5)C4C3)n2C)n(C)c1=O (stereo not given),·,16.4µM*,·,?,7.9%
CCN(C[C@H]1N[C@@](Cc2ccccc2)(C(=O)OC)[C@H]2C(=O)N(C)C(=O)[C@@H]12)C(=O)NC(C)C,·,-14.2%,2.6%,8.5%,15.0%
O=C1CC(c2ccccc2)=Nc2ccccc2N1,-11.2%,-0.8%,2.0%,7.2%,0.6%
Cc1ccc(Cl)cc1-n1ncc2c(Nc3ccc4c(c3)OCCO4)ncnc21,-37.8%,?,2.6%,25.9µM*,·
CC1=Nc2cc(C(=O)NCCc3ccc(Cl)cc3)ccc2Sc2ccc(C)cc21,21.4%,6.51µM*,2.1%[12.3 µM],6.51µM*,·
Cc1cccc(NC(=O)N2C3CCCC2CC(NC(=O)C2CC2)C3)c1 (stereo not given),-1.3%,-8.4%,0.7%,4.1%,-2.1%

# Assay outcomes as filed in PubChem BioAssay.
